{
  "source": "PubChem BioAssay (NCI)",
  "note": "Values joined by “and” are separate entries in the source; they are usually repeats but may differ in a detail not shown here. Equal values may be shown once. Compounds without any hit were thinned out: in the full panel of roughly 83,000, 20% have a hit.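 Single-concentration screen, 48 h exposure, 96-well plates. Endpoint: percent growth. Below 10 = active.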 Active and inactive are the calls of the source.",
  "data": [
    {"test_system": "TK-10 renal", "experiment": "NCI-60 one-dose screen, 48 h (100 = growth as untreated, 0 = no growth, -100 = all killed)", "settings": "0.005 µM", "experimental": "(§1) Growth inhibition of the TK-10 human tumor cell line is measured as a screen for anti-cancer activity. Cells are grown in 96 well plates and exposed to the test compound for 48 hours. Compounds are tested at a single concentration, which is 10^-5 M for most compounds. The reported endpoint is percent growth (GI% or GIPRCNT), where numbers from 0 - 100% represent growth inhibition, and numbers from -100% - 0 represent cell death. For example, a value of 40 represents 60% growth inhibition. A value of 0 means no net growth occurred over the course of the experiment. A value of -40 indicates 40% of cells at the beginning of the experiment died by the end of the experiment. A value of -100 means all cells are dead at the end of the experiment.\n(§2) NCI-60 Human Tumor Cell Lines Screen was performed using the standard one-dose NCI protocol, which is described in more detail at https://dtp.cancer.gov/discovery_development/nci-60/default.htm.\n(§3) Compounds with GIPRCNT values below 10 were considered active. Activity score was based on GIPRCNT using the following formula: […]\n(§4) Score is 0 for GIPRCNT values of 100 or above, 50 for GIPRCNT values of 0, and 100 for GIPRCNT values of -100.", "values": [
      {"smiles": "CN(C)CCNc1ncc(F)c(-c2cnc3cc(-c4cnn(C)c4)ccn23)n1", "growth": "105% (inactive)"}
    ]},
    {"test_system": "TK-10 renal", "experiment": "NCI-60 one-dose screen, 48 h (100 = growth as untreated, 0 = no growth, -100 = all killed)", "settings": "10 µM", "experimental": "as §1, §2, §3, §4", "values": [
      {"smiles": "CC(C)(C)CC(N)=O", "growth": "100% (inactive)"},
      {"smiles": "COc1ccc(C(=O)/C=C/c2ccc(OCc3ccc(Cl)cc3)cc2)cc1OC", "growth": "101% (inactive)"},
      {"smiles": "CC(=O)/C=C/c1ccc(N(CCO)Cc2ccc(C(C)(C)C)cc2)cc1", "growth": "96.7% (inactive)"}
    ]},
    {"test_system": "TK-10 renal", "experiment": "NCI-60 one-dose screen, 48 h (100 = growth as untreated, 0 = no growth, -100 = all killed)", "settings": "10 µM unless noted", "experimental": "as §1, §2, §3, §4", "values": [
      {"smiles": "Cc1c(C(C)(C)O)cn2ncnc(Oc3ccc(NC(=O)Nc4ccc(Cl)c(C(F)(F)F)c4)cc3)c12", "growth": "45.9% (inactive)"},
      {"smiles": "CCOC(=O)n1cc(-c2nonc2-c2cn(C)c3ccc(OC)cc23)c2cc(F)ccc21", "growth": "94.2% (inactive)"},
      {"smiles": "Nc1ccccc1SC(CC(=O)c1ccccc1)c1ccc([N+](=O)[O-])cc1", "note": "(stereo not given)", "growth": "118% (inactive) and 109% (inactive)"},
      {"smiles": "COc1cc(/C=C2\\C(=O)N(CCCCn3c4ccccc4c(=O)c4ccccc43)c3ccccc32)cc(OC)c1O", "growth": "120% (inactive)"},
      {"smiles": "O=C(CCN1CCOCC1)Nc1cccc(-n2cc(-c3ccncc3)c(-c3ccc(Cl)c(O)c3)n2)c1", "growth": "54.5% (inactive)"},
      {"smiles": "O=C(Nc1ccccc1C(=O)N/N=C(\\c1ccccc1)c1ccccn1)c1ccccc1", "growth": "47.4% (inactive)"},
      {"smiles": "COc1cc(OC)cc(-c2ccc(-c3ccc(C(=N)N)cn3)s2)c1", "growth": "113% (inactive)"},
      {"smiles": "O=C(/C=C/c1ccc([N+](=O)[O-])cc1)c1ccccc1", "growth": "68.9% (inactive)"},
      {"smiles": "CC1(Cc2ccccc2)CC2=C(C(=O)O1)C(c1ccccc1)NC(=O)N2", "note": "(stereo not given)", "growth": "108% (inactive)"},
      {"smiles": "Cc1nc2sc(C(=O)Nc3cccc4ncccc34)c(N)c2cc1C(C)O", "note": "(stereo not given)", "growth": "103% (inactive)"},
      {"smiles": "CCOC(=O)CCCn1c(-c2ccccc2)cc(-c2ccccc2)c(C#N)c1=O", "growth": "113% (inactive)"},
      {"smiles": "CN(C)C1CCN(C(=O)c2ccc(NC(=O)Nc3ccc(-c4nc(N5CCOCC5)c5cccn5n4)cc3)cc2)CC1", "growth": "-20.9% (active)"},
      {"smiles": "CN(C)C(=O)c1cc2cnc(Nc3ccc(-c4csc5c(=S)cc(N6CCOCC6)oc45)cc3)nc2n1C1CCCC1", "growth": "4.82% (active)"},
      {"smiles": "CN(C)c1ccc2nc3ccc(=O)cc-3sc2c1", "growth": "60.9% (inactive) and 67.4% (inactive)"},
      {"smiles": "CN1CCN(CCNC(=O)c2cccc(CN3c4cccc5c4C(=Cc4cccnc43)N(C)C5=O)c2)CC1", "growth": "25.4% (inactive)"},
      {"smiles": "C#CCn1cnc2cnc(Nc3cccc(NC(=O)CCl)c3)nc21", "growth": "-5.69% [6.25 µM] (active)"},
      {"smiles": "O=C1c2cccc3cccc(c23)C(=O)N1N1C(=O)c2cccc3c(N4CCNCC4)ccc(c23)C1=O", "growth": "113% (inactive)"},
      {"smiles": "COc1cc(-c2nc(SCCC(C)C)nc(Nc3ccc(F)cc3)c2C#N)cc(OC)c1OC", "growth": "41.4% (inactive)"},
      {"smiles": "N#Cc1ccccc1-c1ccc(Cn2c(-c3cscn3)nc3c(Cl)cccc32)cc1", "growth": "81.4% (inactive)"},
      {"smiles": "CCCCCCNC(=O)Oc1ccc(/C(=C(/CC)Cc2ccccc2)c2ccc(OCCCN(C)C)cc2)cc1", "growth": "82.2% (inactive)"},
      {"smiles": "CCOC(=O)c1ccc(Nc2ncnc3c2cnn3-c2cccc(F)c2)cc1", "growth": "115% (inactive)"},
      {"smiles": "CN1CCN(C(=O)OCc2nc3c(N4CCOCC4)nc(Cl)nc3n2C)CC1", "growth": "-78% (active)"},
      {"smiles": "COc1ccc2c(c1)c(C(=O)c1nc(-c3cn(C)c4ccccc34)no1)cn2C", "growth": "91.7% (inactive)"},
      {"smiles": "COc1ccc(-c2cc(=O)c3c(O)cc(O)cc3o2)cc1", "growth": "119% (inactive) and 104% (inactive)"},
      {"smiles": "CCOC(=O)c1cnn(-c2ccc(S(N)(=O)=O)cc2)c1N", "growth": "99.6% (inactive)"},
      {"smiles": "CCN1CCN(CC(=O)Nc2nc3ccc(NCc4ccc(C)cc4)cc3s2)CC1", "growth": "93.6% (inactive)"},
      {"smiles": "CN1CCN(Cc2ccc(NC(=O)c3cccc(C#Cc4c(N)ncc5ccc(F)cc45)c3)cc2C(F)(F)F)CC1", "growth": "-70.9% (active)"},
      {"smiles": "COc1ccc(/C=C(\\C#N)c2cc3ccccc3[nH]2)cc1", "growth": "53.6% (inactive)"},
      {"smiles": "Cc1ccccc1SSc1ccccc1C", "growth": "85.5% (inactive)"},
      {"smiles": "COc1cc(-c2nc3occn3c2-c2ccnc(NCCCNS(=O)(=O)c3ccc(O)cc3)n2)ccc1F", "growth": "133% (inactive)"},
      {"smiles": "CN1CCN(c2ccc(Nc3ncc(C(N)=O)c(NCCCNC(=O)C4CCC4)n3)cc2)CC1", "growth": "39.8% (inactive)"},
      {"smiles": "Cn1cc(-c2csc(-c3c[nH]c4ccc(F)cc34)n2)c2cnccc21", "growth": "-28% (active)"}
    ]},
    {"test_system": "TK-10 renal", "experiment": "NCI-60 one-dose screen, 48 h (100 = growth as untreated, 0 = no growth, -100 = all killed)", "settings": "30 µM", "experimental": "as §1, §2, §3, §4", "values": [
      {"smiles": "CN(C)CCNc1ncc(F)c(-c2cnc3cc(-c4cnn(C)c4)ccn23)n1", "growth": "56.4% (inactive)"}
    ]},
    {"test_system": "TK-10 renal", "experiment": "NCI-60 one-dose screen, 48 h (100 = growth as untreated, 0 = no growth, -100 = all killed)", "settings": "100 µM", "experimental": "as §1, §2, §3, §4", "values": [
      {"smiles": "CC(C)(C)CC(N)=O", "growth": "105% (inactive) and 103% (inactive)"},
      {"smiles": "COc1ccc(C(=O)/C=C/c2ccc(OCc3ccc(Cl)cc3)cc2)cc1OC", "growth": "0.092% (active)"},
      {"smiles": "CC(=O)/C=C/c1ccc(N(CCO)Cc2ccc(C(C)(C)C)cc2)cc1", "growth": "-96.7% (active)"}
    ]}
  ]
}
